Active and inactive are the calls of the source. Unless noted, no rule for the calls is given here.
Experiments:
[1] = compounds binding Alexa647 anti-His antibody – biochemical, small-molecule microarray, 635 nm fluorescence, artefact control for SMM control protein annotation, primary screen (AID 1128); details: higher = more signal;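 also: score merges feature fluorescence with signal-to-noise for each printed compound spot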
[2] = test system: Human papillomavirus type 1a E7 protein (residues 1-88); assay: HPV1a E7 small-molecule binders, primary screen, biochemical, small-molecule microarray, residues 1-88, 635 nm (AID 1129); details: small-molecule microarray binding, fluorescence 635 nm; higher = more signal
[3] = molecular target: Focal adhesion kinase 1 (Homo sapiens) (UniProt Q05397); assay: PTK2 protein binding on printed compound slides – biochemical, small-molecule microarray, 635/667 nm fluorescence, BSA, DTT, primary screen (AID 1130); details: 635 nm fluorescence, higher = more signal;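 also: composite of spot emission at 667 nm and signal to noise over triplicate slides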
[4] = test system: Fibrinogen (Alexa647-labelled); assay: Alexa647-fibrinogen binding to printed small molecules – biochemical, small-molecule microarray, 635/667 nm fluorescence, artefact control for SMM control-protein annotation, profiling panel (AID 1131); details: fibrinogen-A647 binding fluorescence, higher = more signal;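 also: z-score merges 667 nm fluorescence with per-spot signal-to-noise over triplicate slides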
[5] = molecular target: Follistatin (Homo sapiens) (UniProt P19883); assay: FST protein binding to printed compounds – biochemical, small-molecule microarray, 635/667 nm fluorescence, primary screen (AID 1132); details: 635 nm fluorescence, higher = more signal
[6] = molecular target: Fibroblast growth factor 2 (Homo sapiens) (UniProt P09038); assay: basic fibroblast growth factor binding to printed compounds – biochemical, small-molecule microarray, 635/667 nm fluorescence, primary screen (AID 1133); details: FGF2, fluorescence 635/667, higher = more signal
[7] = JC-1 mitochondrial potential readout, lung cancer cells – cell-based, A549, JC-1 fluorescence, basal, 24 h, 100 nL, profiling panel (AID 1138); details: higher = more signal;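 also: A549 lung adenocarcinoma cells under basal conditions with no added stimulus; test concentration not given here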
Lefty1 = Lefty1 protein binding to printed compounds – biochemical, small-molecule microarray, 635/667 nm fluorescence, primary screen (AID 1139); details: fluorescence 635/667, higher = more signal
[8] = test system: wheat germ agglutinin (Triticum aestivum), Alexa647-labelled; assay: Alexa647-WGA lectin binding to printed small molecules – biochemical, small-molecule microarray, 635/667 nm fluorescence, artefact control for SMM control-protein annotation, profiling panel (AID 1140); details: WGA-A647 binding, 635 nm fluorescence, higher = more signal;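 also: score merges 667 nm feature emission with signal to noise over triplicate slides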
[9] = molecular target: Luciferin 4-monooxygenase (Photinus pyralis) (UniProt P08659); assay: inhibition of purified Photinus pyralis luciferase – biochemical, luminescence, purified enzyme, 2006 set, primary screen (AID 1141); details: purified firefly luciferase, SteadyGlo luminescence, 30 min; higher = more signal, called active from +8 up or from −8 down;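 also: cell-free assay with purified firefly luciferase at 100 ng per well in PBS; test concentration not given here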
[10] = test system: Wnt5a (protein binding on small-molecule microarray); assay: small molecules binding Wnt5a protein – biophysical, small-molecule microarray, 635/667 nm fluorescence, primary screen (AID 1142); details: 635 nm fluorescence, higher = more signal;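 also: fluorescence read at 667 nm with signal to noise per printed feature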
[11] = ATP-based viability of Huh7 replicon cells – cell-based, CellTiter-Glo luminescence, basal, 48 h, cytotoxicity control for HCV replication inhibitor project, primary screen (AID 1143); details: higher = more signal, called active from +8 up or from −8 down;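 also: Huh7 hepatoma cells carrying a hepatitis C replication reporter with no stimulus; test concentration not given here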
[12] = Pseudomonas biofilm growth suppression – PAO1 strain, BacTiter-Glo luminescence, LB-PBS, primary screen (AID 1144); details: P. aeruginosa PAO1 biofilm, 12 h, higher = more signal
[13] = basal CRE-LacZ reporter activity in PC12 – cell-based, unstimulated, primary screen (AID 1145); details: no forskolin, luminescence, 4.5 h, higher = more signal, called active from +8 up or from −8 down
[14] = forskolin-driven CRE-LacZ activity in PC12 – cell-based, CRE-LacZ reporter, forskolin-stimulated, primary screen (AID 1146); details: luminescence, 4.5 h, higher = more signal, called active from +8 up or from −8 down;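 also: PC12 cells with 6xCRE LacZ reporter stimulated by forskolin 10 µM; beta-galactosidase reporter signal reflecting CREB driven transcription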
[15] = molecular target: Streptavidin (Streptomyces avidinii) (UniProt P22629); assay: compounds binding control protein streptavidin – biophysical, small-molecule microarray, 635/667 nm fluorescence, artefact control for SMM compound annotation, primary screen (AID 1147); details: higher = more signal;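 also: signal reflects streptavidin binding to arrayed compounds as a control protein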
[16] = probe aInhba binding on compound microarray – biochemical, small-molecule microarray, 635/667 nm fluorescence, primary screen (AID 1148); details: higher = more signal;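 also: score merges 667nm spot fluorescence with signal-to-noise for antibody binding to printed compounds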
Torsin-1A (Homo sapiens) [17] = molecular target: Torsin-1A (Homo sapiens) (UniProt O14656); assay: TOR1A wild-type binding on microarray – cell lysate, small-molecule microarray, lysate, 635/667 nm, primary screen (AID 1149); details: COS7 hTOR1A-WT lysate, 635 nm fluorescence, higher = more signal
Torsin-1A (Homo sapiens) [18] = molecular target: Torsin-1A (Homo sapiens) (UniProt O14656); assay: torsin A mutant lysate binding on microarrays – cell lysate, small-molecule microarray, COS7 lysate, 635/667 nm fluorescence, primary screen (AID 1150); details: COS7 hTOR1A mutant lysate, 635 nm fluorescence, higher = more signal;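 also: score pools 667 nm emission and signal to noise measuring lysate protein binding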
[19] = test system: Sonic hedgehog protein (Shh); assay: Sonic hedgehog microarray binding compounds – biochemical, small-molecule microarray, 635/667 nm fluorescence, primary screen (AID 1151); details: 635 nm fluorescence, higher = more signal;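 also: Shh protein binding to compounds spotted on small-molecule microarray slides; score combines spot fluorescence intensity with signal-to-noise across triplicate slides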

Sequence of Torsin-1A (Homo sapiens) (O14656 whole entry, looked up): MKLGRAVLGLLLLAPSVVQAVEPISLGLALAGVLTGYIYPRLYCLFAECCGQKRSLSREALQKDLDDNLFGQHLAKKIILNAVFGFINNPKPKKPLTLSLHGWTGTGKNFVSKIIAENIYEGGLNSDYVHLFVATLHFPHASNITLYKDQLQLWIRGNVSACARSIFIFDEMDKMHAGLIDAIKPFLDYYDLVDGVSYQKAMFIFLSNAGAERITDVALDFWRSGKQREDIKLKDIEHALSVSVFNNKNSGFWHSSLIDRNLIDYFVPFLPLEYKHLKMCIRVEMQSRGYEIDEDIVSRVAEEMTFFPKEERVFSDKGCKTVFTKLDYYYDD
Sequence of Luciferin 4-monooxygenase (Photinus pyralis) (P08659 whole entry, looked up): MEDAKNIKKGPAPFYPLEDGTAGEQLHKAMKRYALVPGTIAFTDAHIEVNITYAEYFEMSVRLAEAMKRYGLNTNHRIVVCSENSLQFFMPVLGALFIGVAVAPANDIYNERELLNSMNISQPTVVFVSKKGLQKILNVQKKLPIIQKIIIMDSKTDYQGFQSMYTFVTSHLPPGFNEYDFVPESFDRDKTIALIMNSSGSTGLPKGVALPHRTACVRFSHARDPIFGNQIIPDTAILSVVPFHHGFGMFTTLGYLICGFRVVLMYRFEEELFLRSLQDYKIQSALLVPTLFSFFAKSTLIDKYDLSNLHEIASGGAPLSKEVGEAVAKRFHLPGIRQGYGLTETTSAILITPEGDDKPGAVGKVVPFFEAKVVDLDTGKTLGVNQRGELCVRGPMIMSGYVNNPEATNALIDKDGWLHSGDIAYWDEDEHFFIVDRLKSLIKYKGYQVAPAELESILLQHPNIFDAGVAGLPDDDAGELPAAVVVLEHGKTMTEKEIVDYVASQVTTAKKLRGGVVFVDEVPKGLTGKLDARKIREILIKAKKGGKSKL
Sequence of Focal adhesion kinase 1 (Homo sapiens) (Q05397 whole entry, looked up): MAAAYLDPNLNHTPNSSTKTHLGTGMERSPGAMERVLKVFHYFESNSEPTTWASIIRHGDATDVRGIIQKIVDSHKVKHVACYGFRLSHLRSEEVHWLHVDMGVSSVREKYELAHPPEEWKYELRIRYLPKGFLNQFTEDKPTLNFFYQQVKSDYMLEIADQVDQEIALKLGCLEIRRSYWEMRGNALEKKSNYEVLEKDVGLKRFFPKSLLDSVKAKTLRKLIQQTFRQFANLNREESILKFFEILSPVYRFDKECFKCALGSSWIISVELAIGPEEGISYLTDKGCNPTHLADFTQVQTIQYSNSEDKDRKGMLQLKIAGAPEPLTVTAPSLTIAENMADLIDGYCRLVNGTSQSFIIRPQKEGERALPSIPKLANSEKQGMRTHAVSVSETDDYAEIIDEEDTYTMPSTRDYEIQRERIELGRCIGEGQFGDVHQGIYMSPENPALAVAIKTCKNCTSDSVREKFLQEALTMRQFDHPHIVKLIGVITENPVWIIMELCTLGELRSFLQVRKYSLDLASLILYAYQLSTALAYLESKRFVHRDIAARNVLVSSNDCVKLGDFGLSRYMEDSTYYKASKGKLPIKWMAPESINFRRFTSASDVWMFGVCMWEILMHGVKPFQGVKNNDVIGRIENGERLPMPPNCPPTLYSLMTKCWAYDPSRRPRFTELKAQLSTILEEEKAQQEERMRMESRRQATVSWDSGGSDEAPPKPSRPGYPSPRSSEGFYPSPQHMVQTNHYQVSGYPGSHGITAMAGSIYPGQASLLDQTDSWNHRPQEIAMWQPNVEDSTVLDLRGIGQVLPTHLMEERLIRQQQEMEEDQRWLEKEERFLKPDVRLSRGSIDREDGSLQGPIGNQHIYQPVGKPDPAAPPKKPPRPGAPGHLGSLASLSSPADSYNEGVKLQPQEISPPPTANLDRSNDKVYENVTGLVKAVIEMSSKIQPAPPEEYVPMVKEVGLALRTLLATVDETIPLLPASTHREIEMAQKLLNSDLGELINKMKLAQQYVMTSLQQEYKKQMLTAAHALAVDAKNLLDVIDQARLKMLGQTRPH
Sequence of Follistatin (Homo sapiens) (P19883 whole entry, looked up): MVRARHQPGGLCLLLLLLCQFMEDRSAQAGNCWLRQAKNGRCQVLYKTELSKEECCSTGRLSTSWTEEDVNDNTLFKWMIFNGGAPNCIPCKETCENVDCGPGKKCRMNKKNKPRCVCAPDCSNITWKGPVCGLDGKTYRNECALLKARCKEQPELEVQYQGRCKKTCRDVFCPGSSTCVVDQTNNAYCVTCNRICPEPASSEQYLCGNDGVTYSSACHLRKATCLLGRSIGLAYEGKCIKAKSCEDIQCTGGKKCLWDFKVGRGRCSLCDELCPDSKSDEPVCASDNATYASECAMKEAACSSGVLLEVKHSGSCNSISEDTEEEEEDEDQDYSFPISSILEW
Sequence of Fibroblast growth factor 2 (Homo sapiens) (P09038 whole entry, looked up): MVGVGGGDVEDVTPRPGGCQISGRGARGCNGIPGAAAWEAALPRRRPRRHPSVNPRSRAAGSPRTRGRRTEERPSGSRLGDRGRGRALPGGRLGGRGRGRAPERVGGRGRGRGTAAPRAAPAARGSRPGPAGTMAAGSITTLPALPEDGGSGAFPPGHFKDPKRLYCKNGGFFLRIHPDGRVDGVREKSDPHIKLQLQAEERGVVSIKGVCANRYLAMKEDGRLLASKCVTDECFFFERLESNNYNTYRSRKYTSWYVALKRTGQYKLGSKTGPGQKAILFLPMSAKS
Sequence of Streptavidin (Streptomyces avidinii) (P22629 whole entry, looked up): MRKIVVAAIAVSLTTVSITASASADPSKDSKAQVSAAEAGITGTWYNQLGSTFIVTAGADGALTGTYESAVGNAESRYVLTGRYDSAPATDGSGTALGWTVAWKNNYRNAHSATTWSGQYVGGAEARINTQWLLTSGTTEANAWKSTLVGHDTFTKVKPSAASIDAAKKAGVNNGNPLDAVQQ

COC(=O)[C@@]1(Cc2ccc(OC)cc2)[C@H]2c3cc(C(=O)N4CCCC4)n(C[C@H](O)CO)c3C[C@H]2CN1C(=O)c1ccccc1
composite z-score [1]: 0.39
composite z-score [2]: 0.339
composite z-score [3]: 0.493
composite z-score [4]: 0.276
composite z-score [5]: -0.319
composite z-score [6]: -0.411
z-score [7]: 0.605
composite z-score (Lefty1): -0.752
composite z-score [8]: 1.02
z-score [9]: 1.84 (inactive)
composite z-score [10]: 0.0149
z-score [11]: -0.132 (inactive)
z-score [12]: -0.389 (inactive)
z-score [13]: -0.365 (inactive)
z-score [14]: 0.294 (inactive)
composite z-score [15]: 0.528
composite z-score [16]: 0.0082
composite z-score (Torsin-1A (Homo sapiens) [17]): -0.467
composite z-score (Torsin-1A (Homo sapiens) [18]): 0.354
composite z-score [19]: -0.666

COC(=O)[C@@]1(Cc2ccc(OC)cc2)[C@H]2c3cc(C(=O)N(C)C)n(CCSCCO)c3C[C@H]2CN1C(=O)c1ccccc1
composite z-score [1]: 0.957
composite z-score [2]: 1.32
composite z-score [3]: 1.68
composite z-score [4]: 0.971
composite z-score [5]: 0.108
composite z-score [6]: -0.569
z-score [7]: -0.399
composite z-score (Lefty1): -1.03
composite z-score [8]: 0.515
z-score [9]: -0.572 (inactive)
composite z-score [10]: 0.706
z-score [11]: -2.19 (inactive)
z-score [12]: 0.565 (inactive)
z-score [13]: -0.954 (inactive)
z-score [14]: 0.325 (inactive)
composite z-score [15]: 0.872
composite z-score [16]: 0.351
composite z-score (Torsin-1A (Homo sapiens) [17]): -0.101
composite z-score (Torsin-1A (Homo sapiens) [18]): 0.199
composite z-score [19]: -0.824

C=C[C@H](C)[C@H](OC(=O)Nc1ccc(OC)cc1)c1ccc(O)c2ccccc12
composite z-score [1]: -0.732
composite z-score [2]: -0.337
composite z-score [3]: -0.208
composite z-score [4]: 0.604
composite z-score [5]: 0.782
composite z-score [6]: 0.39
z-score [7]: -1.6
composite z-score (Lefty1): 0.47
composite z-score [8]: 0.0411
z-score [9]: -3.78 (inactive)
composite z-score [10]: 0.107
z-score [11]: -3.55 (inactive)
z-score [12]: -0.156 (inactive)
z-score [13]: 0.236 (inactive)
z-score [14]: 0.544 (inactive)
composite z-score [15]: -0.199
composite z-score [16]: -0.128
composite z-score (Torsin-1A (Homo sapiens) [17]): 0.822
composite z-score (Torsin-1A (Homo sapiens) [18]): 0.16
composite z-score [19]: 0.9

O=C(NCc1ccccc1)[C@@H]1c2ccccc2C(=O)N(Cc2cc(F)cc(C(F)(F)F)c2)[C@H]1c1ccc(CO)cc1
composite z-score [1]: 2.54
composite z-score [2]: 1.19
composite z-score [3]: 0.187
composite z-score [4]: 0.571
composite z-score [5]: 1.27
composite z-score [6]: 0.339
z-score [7]: 1.45
composite z-score (Lefty1): 0.61
composite z-score [8]: 0.144
z-score [9]: -1.13 (inactive)
composite z-score [10]: 0.0748
z-score [11]: -1.26 (inactive)
z-score [12]: 0.339 (inactive)
z-score [13]: -0.0888 (inactive)
z-score [14]: -1.61 (inactive)
composite z-score [15]: 0.0709
composite z-score [16]: 0.0227
composite z-score (Torsin-1A (Homo sapiens) [17]): 0.484
composite z-score (Torsin-1A (Homo sapiens) [18]): 0.426
composite z-score [19]: 1.15

C=CCOC(=O)[C@@H]1[C@H]2C(=O)O[C@H](c3ccccc3)[C@H](c3ccccc3)N2[C@H](c2ccc(OCCOC(=O)[C@H]3C[C@H]4C(=O)N[C@@H](CC(C)C)C(=O)N4[C@H]3c3cccc(OCCO)c3)cc2)[C@@]12C(=O)Nc1ccc(I)cc12
composite z-score [1]: 2.26
composite z-score [2]: 1.19
composite z-score [3]: 0.844
composite z-score [4]: 0.587
composite z-score [5]: 1.38
composite z-score [6]: 1.63
z-score [7]: -0.736
composite z-score (Lefty1): 1.5
composite z-score [8]: 0.34
z-score [9]: -0.201 (inactive)
composite z-score [10]: 0.289
z-score [11]: -2.48 (inactive)
z-score [12]: -0.174 (inactive)
z-score [13]: 0.419 (inactive)
z-score [14]: -0.0639 (inactive)
composite z-score [15]: 0.332
composite z-score [16]: 0.247
composite z-score (Torsin-1A (Homo sapiens) [17]): 1
composite z-score (Torsin-1A (Homo sapiens) [18]): 1.15
composite z-score [19]: 2.06

NC(=O)[C@@]1(CCS(=O)(=O)c2ccccc2)N=C(c2ccc(OCCCO)cc2)O[C@H]1c1ccccc1
composite z-score [1]: 2.14
composite z-score [2]: 1.27
composite z-score [3]: 0.533
composite z-score [4]: 1.02
composite z-score [5]: 0.78
composite z-score [6]: -0.507
z-score [7]: -0.309
composite z-score (Lefty1): -0.0434
composite z-score [8]: 1.17
z-score [9]: 0.155 (inactive)
composite z-score [10]: 0.211
z-score [11]: -5.04 (inactive)
z-score [12]: 0.814 (inactive)
z-score [13]: 0.0451 (inactive)
z-score [14]: -1.38 (inactive)
composite z-score [15]: 0.856
composite z-score [16]: 0.0872
composite z-score (Torsin-1A (Homo sapiens) [17]): 0.699
composite z-score (Torsin-1A (Homo sapiens) [18]): 0.799
composite z-score [19]: -1.2

CCOC(=O)C1=CC[C@@H](c2ccccc2)N(S(=O)(=O)c2ccc(C)cc2)[C@H]1c1ccc(C#N)cc1
composite z-score [1]: 1
composite z-score [2]: 1.19
composite z-score [3]: 0.456
composite z-score [4]: 0.931
composite z-score [5]: -0.0375
composite z-score [6]: -0.732
z-score [7]: 2.11
composite z-score (Lefty1): -0.507
composite z-score [8]: 1.23
z-score [9]: 1.23 (inactive)
composite z-score [10]: 0.344
z-score [11]: -2.07 (inactive)
z-score [12]: 0.742 (inactive)
z-score [13]: 1.42 (inactive)
z-score [14]: 0.0633 (inactive)
composite z-score [15]: 1.31
composite z-score [16]: 0.066
composite z-score (Torsin-1A (Homo sapiens) [17]): -0.0412
composite z-score (Torsin-1A (Homo sapiens) [18]): 0.389
composite z-score [19]: -0.428

COc1ccc(C#Cc2ccc3c(c2)[C@]2(C(=O)N3)[C@H](C(=O)N3CCN(c4ncccn4)CC3)[C@H]3C(=O)O[C@H](c4ccccc4)[C@H](c4ccccc4)N3[C@@H]2c2ccc(O)cc2)cc1
composite z-score [1]: 0.658
composite z-score [2]: 1.2
composite z-score [3]: 0.392
composite z-score [4]: 0.972
composite z-score [5]: 1.2
composite z-score [6]: 0.485
z-score [7]: -0.799
composite z-score (Lefty1): 0.884
composite z-score [8]: 0.4
z-score [9]: -0.374 (inactive)
composite z-score [10]: 0.205
z-score [11]: -0.629 (inactive)
z-score [12]: -0.747 (inactive)
z-score [13]: 0.775 (inactive)
z-score [14]: -0.612 (inactive)
composite z-score [15]: 1.04
composite z-score [16]: 0.13
composite z-score (Torsin-1A (Homo sapiens) [17]): -0.0852
composite z-score (Torsin-1A (Homo sapiens) [18]): 0.231
composite z-score [19]: 0.88

Cc1ccc(F)cc1S(=O)(=O)N[C@@H]1CCN(Cc2ccc(C(F)(F)F)cc2)C1
composite z-score [1]: -0.175
composite z-score [2]: -0.704
composite z-score [3]: -0.0343
composite z-score [4]: -0.292
composite z-score [5]: 0.277
composite z-score [6]: -0.456
z-score [7]: 0.197
composite z-score (Lefty1): 0.22
composite z-score [8]: -0.655
z-score [9]: -0.0404 (inactive)
composite z-score [10]: -0.192
z-score [11]: -4.39 (inactive)
z-score [12]: 1.2 (inactive)
z-score [13]: 3.48 (inactive)
z-score [14]: 0.777 (inactive)
composite z-score [15]: -0.381
composite z-score [16]: -0.208
composite z-score (Torsin-1A (Homo sapiens) [17]): -0.181
composite z-score (Torsin-1A (Homo sapiens) [18]): 0.319
composite z-score [19]: 0.451

COCCOC(=O)N1C(=O)[C@@]2(c3cc(C#CCC(C(=O)OC)C(=O)OC)ccc31)[C@H](c1ccc(OCCO)cc1)N1[C@H](c3ccccc3)[C@H](c3ccccc3)OC(=O)[C@H]1[C@@H]2C(=O)NC[C@H](O)c1ccccc1
composite z-score [1]: 1.18
composite z-score [2]: 1.22
composite z-score [3]: 0.418
composite z-score [4]: 0.952
composite z-score [5]: 1.29
composite z-score [6]: 1.7
z-score [7]: -0.95
composite z-score (Lefty1): 1.15
composite z-score [8]: 0.422
z-score [9]: -0.056 (inactive)
composite z-score [10]: 0.354
z-score [11]: -1.84 (inactive)
z-score [12]: -1.29 (inactive)
z-score [13]: -1.56 (inactive)
z-score [14]: -0.526 (inactive)
composite z-score [15]: 0.521
composite z-score [16]: 0.281
composite z-score (Torsin-1A (Homo sapiens) [17]): 1.72
composite z-score (Torsin-1A (Homo sapiens) [18]): 1.18
composite z-score [19]: 2.14
